PP5 inh: PP5 (human) phosphatase inhibition. AID 1987. 320,000 tested, 0.18% active. P53041. inhibition, % at 6.7 µM. purified PP5c, OMFP substrate fluorescence;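 active = inhibition above the campaign's mean inhibition across all tested compounds plus 3 SD, cut at about 9.5% in these data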;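 also: 0% = DMSO only and 100% = 100 µM cantharidin control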
H9c2 protect: myocardial damage modulation in H9c2 cells; H9c2 cardiomyocytes, H2O2 injury protection, ATPLite, 2 h; protection from H2O2 cell death, % at 20 µM; 360,000 tested, 0.63% active;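 active = compounds giving at least 50% protection of heart cells from peroxide-induced death in the single-dose screen, raw or plate-pattern-corrected value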;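 also: 0% = DMSO wells with peroxide and 100% = DMSO wells without peroxide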
PP1 counter: blocks human PP1-alpha phosphatase, a PP5 counter-screen; P62136; purified PP1alpha, OMFP fluorescence; inhibition, % at 6.7 µM; 320,000 tested, 0.9% active; AID 2235;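 active = inhibition above the mean inhibition of all tested compounds plus 3 SD, computed separately for each screening campaign, cut at about 15% in these data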
ATG4B inhibitor: blocks human ATG4B protease cleavage of LC3 substrate. Q9Y4P1. ATG4B cleavage of LC3-PLA2, NBD-HPC fluorescence, 1 h. inhibition, % at 8.33 µM. 340,000 tested, 0.51% active. AID 504462; in the data active = inhibition above about 40%
Target sequence (Q9Y4P1 whole entry, looked up): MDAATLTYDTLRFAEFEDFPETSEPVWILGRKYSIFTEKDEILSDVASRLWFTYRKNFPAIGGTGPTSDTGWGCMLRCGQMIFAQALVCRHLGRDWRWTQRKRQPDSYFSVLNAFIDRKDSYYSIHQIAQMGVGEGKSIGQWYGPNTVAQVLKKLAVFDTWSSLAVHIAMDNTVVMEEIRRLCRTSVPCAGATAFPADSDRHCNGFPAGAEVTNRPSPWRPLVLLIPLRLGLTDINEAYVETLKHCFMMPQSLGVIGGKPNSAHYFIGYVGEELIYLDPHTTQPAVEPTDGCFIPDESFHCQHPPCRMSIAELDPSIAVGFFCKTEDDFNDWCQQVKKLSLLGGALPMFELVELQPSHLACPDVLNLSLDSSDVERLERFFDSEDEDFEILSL
ATG4B conf: ATG4B (human) inhibition, single-dose confirmed | inhibition, % at 8.33 µM | shares compounds with ATG4B inhibitor | ATG4B protease fluorescent substrate cleavage assay | 320 tested, 92% active | AID 504757; in the data active = inhibition above about 39%
PLA2 ctr: inhibits human PLA2, flagging false ATG4B inhibitors; AID 588402; inhibition, % at 8.33 µM; purified PLA2, NBD-C6-HPC fluorescence, 45 min; shares compounds with ATG4B inhibitor; 1,600 tested, 66% active; in the data active = inhibition above about 50%
Target sequence (P04054 whole entry, looked up): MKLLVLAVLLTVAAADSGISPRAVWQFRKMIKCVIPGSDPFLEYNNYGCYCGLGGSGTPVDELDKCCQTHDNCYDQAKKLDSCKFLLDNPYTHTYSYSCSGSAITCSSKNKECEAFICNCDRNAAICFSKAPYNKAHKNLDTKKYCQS
* marks the source's active call; other numbers are inactive results; . = no result shown. Hits are enriched below; roughly 1.9% of the tested compounds scored in any of these assays.

SMILES	PP5 inh	H9c2 protect	PP1 counter	ATG4B inhibitor	PLA2 ctr	others
O=S1(=O)CC(N2CCN(CC3CC3)CC2)CN1Cc1ccc(F)cc1 (centres undefined)	.	5	.	.	.
O=C(CCC1CCCCC1)Nc1ccccc1-c1ccccc1	2	-11	5	53*	54*
O=C(O)c1ccccc1C(=O)Nc1nc(-c2ccc3ccccc3c2)cs1	1	-2	7	83*	84*
Cc1cc(S(=O)(=O)N2CCN(c3ccccc3C)CC2)ccc1F	3	-18	2	45*	52*
COc1ccc(Cn2nnnc2C(c2ccccc2)N2CCN(C3CCCC3)CC2)cc1 (centres undefined)	.	4	.	0	.
CCCN1Cc2cccc(C(=O)Nc3ccc(C)cc3)c2C1=O	2	0	2	-4	.
COc1cccc(NC(=O)c2ccccc2Br)c1	-1	-4	-1	-1	.
CC1CCN(c2nc(Cl)nc(Nc3ccc([N+](=O)[O-])cc3)n2)CC1	0	-3	4	-4	.
N#CC1(NC(=O)CN2c3cccc4cccc(c34)S2(=O)=O)CCCCC1	1	5	-3	-6	.
Cc1ccc(-n2nc3c(=O)n(CCCC(=O)NCCc4ccccc4C)nc(C)c3c2C)cc1	-1	0	-3	16	.
Cc1ccc(-c2nnc(SCc3ccccc3F)o2)cc1	0	-16	1	48*	38	ATG4B conf=69*
COCCOc1ccc(C(F)(F)F)cc1NC(=O)COC(=O)Cc1c[nH]c2ccccc12	4	-6	0	-13	.
Cc1ccc(C(=O)N/N=C(/CC(=O)c2cccs2)C(F)(F)F)cc1	1	-24	1	41*	28
Cn1nc(C(F)(F)F)c(-c2ccc(F)cc2)c1NC(=O)c1cccnc1	1	-2	-1	-12	.
O=C(CCN=C1NS(=O)(=O)c2ccccc21)NCc1ccccc1F	.	3	.	-7	.
Cc1cccc(NC(=S)NNC(=O)c2csc3c2CCCC3)c1	5	-15	3	43*	43	ATG4B conf=71*
O=C(c1cc(-c2ccccc2O)on1)N1CCc2ccccc2C1	3	-28	-3	32	.
O=C(O)C(Cc1ccccc1N(CCO)CCO)N1C(=O)c2ccccc2C1=O (centres undefined)	.	8	.	-2	.
C(=N\Nc1nc2ccccc2[nH]1)/c1ccccn1	.	-28	.	14	.
CCCCCCCCCCCCN1[C@@H](CC(=O)O)c2cc(C(F)(F)F)ccc2S1(=O)=O	5	-5	12	59*	72*
NC(=O)COc1ccccc1/C=C1/SC(=O)N(CC(=O)N2CCc3ccccc3C2)C1=O	1	-4	-1	6	.
CCCCCCc1nc(C(N)=O)c2[nH]c(=O)n(-c3ccccc3F)c2n1	2	3	0	-3	.
Cc1nn(Cc2c(F)c(F)c(F)c(F)c2F)c(C)c1NC(=O)c1ccc(COc2ccccc2Cl)o1	3	-15	3	68*	79*
COc1ccc(CCNC(=O)c2cc(-c3ccccn3)nc3ccccc23)cc1	2	23	-2	-5	.
O=[N+]([O-])c1cccc(S(=O)(=O)Nc2nc3ccccc3nc2Nc2cccc(S(=O)(=O)N3CCCCC3)c2)c1	.	-29	.	46*	50
SMILES	PP5 inh	H9c2 protect	PP1 counter	ATG4B inhibitor	PLA2 ctr	others
O=C1CC(c2ccc(O)cc2)Oc2cc(O)cc(O)c21 (centres undefined)	1	10	-1	1	.
Oc1ccc(Br)cc1/C=N/Nc1nc(N2CCCCC2)nc(N2CCOCC2)n1	-1	.	2	5	.
O=C(/C=C/N1CCOCC1)c1cc2ccccc2o1	2	-11	-8	65*	29
COc1ccc(CN2CCNC(=O)C2CC(=O)N2CCCN(C(C)=O)CC2)c(OC)c1 (centres undefined)	1	-3	-8	-6	.
CCc1nc(N2CCN(S(=O)(=O)c3ccc(Br)cc3)CC2)c2c(C)c(C)sc2n1	2	-10	2	10	.
Cc1ccc(C(=O)NNC(=O)c2ccc(NC(=O)C(C)(C)C)cc2)cc1	-1	-6	-3	0	.
Cc1ccc2c(c1)C(=O)C(=O)N2CC(=O)OC(C)C	-1	-1	0	-6	.
COc1ccc(-n2nc3c(N4CCC(C(=O)N5CCC(C)CC5)CC4)nnc(C)c3c2C)cc1	0	-5	3	68*	75*
COc1ccc(C2CC(c3ccccc3)=NN2C(=O)c2ccc(F)cc2)cc1 (centres undefined)	2	-5	-2	-3	.
Cc1sc2nc(SCC(=O)N(C)c3ccccc3)n(C)c(=O)c2c1C	5	-2	-4	-7	.
COc1ccc(-c2cc(NC=O)c3ncc(-c4ccc(OC)c(OC)c4)n3c2)cc1OC	.	30	.	.	.
Cc1ccc2c(c1)nnn2C1CCN(S(=O)(=O)c2ccc(C(=O)N3CC(C)CC(C)C3)cc2)CC1 (centres undefined)	1	-8	-3	59*	73*
CC(C#N)Sc1nc2ccccc2c(=O)n1-c1ccccc1 (centres undefined)	4	-3	3	47*	56*
Cc1ccccc1N1CCN(C(=O)NCc2cccc(Cl)c2)CC1	0	-3	3	61*	73*
Cc1ccc2nc(-c3ccccc3O)c(Nc3ccc4c(c3)OCCO4)n2c1	1	11	-2	28	.
Cc1cc(C)c2c(C)c(C(=O)Nc3c(C)n(C)n(-c4ccccc4)c3=O)oc2c1	-1	0	-4	71*	69*
CCOc1cc(/C=C2/SC(=O)N(CC(=O)N3CCc4ccccc4C3)C2=O)ccc1OCC(=O)O	1	1	4	56*	45	ATG4B conf=67*
CC(Sc1ncnc2sc(-c3ccccc3)cc12)C(N)=O (centres undefined)	2	4	1	48*	62*
O=C(O)CC/C(=C\c1ccc(N2CCCC2)c([N+](=O)[O-])c1)c1nc2ccccc2s1	-3	2	1	83*	83*
COc1cc([N+](=O)[O-])cc(/C=C2/SC(=S)N(Cc3ccccc3)C2=O)c1O	5	-21	15*	49*	75*
O=C(Nc1cc(S(=O)(=O)Nc2ccc(Cl)cc2)ccc1N1CCCCC1)c1ccc(F)cc1	2	-16	6	42*	28
O=C(NCc1ccc(Cl)cc1)c1ccccc1CCc1ccccc1	0	-7	2	55*	53*
Cc1c(CCC(=O)O)c(=O)oc2cc3occ(-c4ccc(F)cc4)c3cc12	-1	0	4	-1	.
COc1ccc(OCC(=O)Nc2cc(-c3nn(C)c(=O)c4ccccc34)ccc2OC)cc1	4	-14	1	-11	.
